Shown are actives, neighbours in structure and some others; about 4.6% of the full set was active somewhere.
hcDAF-12 act: activates DAF-12 receptor from parasite H. contortus. HEK293 hcDAF-12 lit1-tk-luc reporter, luminescence; 0% DMSO, 100% Δ7-dafachronic acid. activation, % at 6.8 µM. 370,000 compounds, 1.4% hits. AID 652067;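 active = activation above the mean of all tested compounds plus 3 SD, cut at about 5.5% in these data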
DAX1 inh-1: inhibitors of DAX1 repression of SF-1 activated StAR promoter | HEK293T StAR-luciferase reporter, SF-1/DAX-1 repression relief | inhibition, % at 6.8 µM | 370,000 compounds, 1.1% hits;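 active = inhibition above the mean over all tested compounds plus 3 SD, cut at about 3.6% in these data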;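 also: higher inhibition means more luminescence from relief of DAX-1 repression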
Wee1 degr inh: human Wee1 degradation inhibition, primary screen | HeLa Luc-Wee1K328M stability, luciferase luminescence; 100% = proteasome inhibitor MG132 effect | reporter increase, % at 5 µM | 220,000 compounds, 1.2% hits | AID 1321;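 active = activation above the mean of all tested compounds plus 3 SD, set per screening run, cut at about 8.8% in these data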;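 also: cells exposed to compound for 20 h before luminescence read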
hgDAF12 agonist: agonists of H. glycines DAF-12 nuclear receptor. HEK293 GAL4-hgDAF12 UAS-luciferase reporter, agonist luminescence; normalized to butyrate control. 370,000 compounds, 1.8% hits. activation, % at 6.8 µM;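 active = activation above a cutoff set at the mean of all screened compounds plus 3 SD, cut at about 10% in these data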
ssDAF12 agonist: activators of S. stercoralis DAF-12 nuclear receptor. HEK293 ssDAF-12/GRIP1 lit1-tk-luc reporter, luminescence; % of 3 µM dafachronic acid response. activation, % at 6.8 µM. 370,000 compounds, 1% hits. AID 652126;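 active = activation above the mean over all tested compounds plus 3 SD, cut at about 0.9% in these data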
DAX1 inh-2: inhibitors of human orphan nuclear receptor DAX1 (NR0B1). P51843. HEK293 Gal4-DAX1 luciferase reporter, luminescence. inhibition, % at 6.75 µM. 340,000 compounds, 0.99% hits;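 active = inhibition above the mean over all tested compounds plus 3 SD, cut at about 4.2% in these data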;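 also: inhibition shows as a rise in luminescence from relieved DAX1 repression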
Target sequence (P51843 207-470 limits assumed): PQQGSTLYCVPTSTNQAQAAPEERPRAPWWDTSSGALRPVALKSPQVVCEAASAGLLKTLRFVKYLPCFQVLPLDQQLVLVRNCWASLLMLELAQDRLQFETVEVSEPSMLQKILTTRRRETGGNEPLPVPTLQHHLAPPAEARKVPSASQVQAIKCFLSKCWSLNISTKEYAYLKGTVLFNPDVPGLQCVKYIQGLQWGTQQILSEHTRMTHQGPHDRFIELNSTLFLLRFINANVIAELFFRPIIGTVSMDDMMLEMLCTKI
LXRb hcDAF ctr: activates human LXR-beta, counter-screen for hcDAF-12 agonists; shares compounds with hcDAF-12 act; HEK293 Gal4-LXR tk-luc reporter, luminescence, 24 h; normalized: DMSO 0%, positive control 100%; activation, % at 6.8 µM; 3,400 tested, under 10 active;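 active = mean percent activation of the reporter above a cutoff set as the average over tested compounds plus their standard deviation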
hcDAF12 conf: confirmation of H. contortus DAF-12 agonists; shares compounds with hcDAF-12 act; HEK293 hcDAF-12 lit1-tk-luc reporter, luminescence; % of Δ7-dafachronic acid response; activation, % at 6.8 µM; 3,400 compounds, 61% hits; AID 743032;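 active = mean activation across triplicate tests above the threshold derived from the earlier primary screen, cut at about 5.5% in these data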
Hits are given with their value; – = inactive; · = no result shown.

SMILES	hcDAF-12 act	DAX1 inh-1	Wee1 degr inh	hgDAF12 agonist	ssDAF12 agonist	DAX1 inh-2	LXRb hcDAF ctr	hcDAF12 conf
Cc1ccc(C(=O)NC2CCCCCCC2)c(Cl)c1	6.9	–	·	–	–	–	–	8.8
Cc1ccc(Nc2nc(N)c3ccccc3n2)cc1Cl	11.5	–	·	11.5	3.6	–	–	14.9
N=c1scc(-c2ccccc2)n1/N=C/c1ccco1	6.8	–	–	11.1	1.4	–	–	–
CC1=C2NC(N)=[N+](Cc3ccccc3)CC2n2c(=O)n(-c3ccccc3)c(=O)n2C1 (centres undefined)	–	–	·	–	–	·	·	·
Cc1ccc(/C=C2\OC(=O)c3ccccc32)cc1	8.4	–	–	–	–	–	–	8.5
Cc1cc(C)nc(SCC(=O)OCC(=O)Nc2nc3ccccc3s2)n1	8.5	–	–	–	–	–	–	6.5
Cc1cccc(NC(=O)CSc2nc3sc(C)cc3c(=O)n2C)c1	–	–	·	–	–	–	·	·
Cc1cc(C)nc(NC(=O)CSc2nc3ccccc3s2)n1	7.7	–	–	–	2.1	–	–	9.3
O=C(NC1CCCC1)c1ccc(COc2ccccc2)o1	–	–	·	–	–	·	·	·
COc1ccc(C(=O)/C=C/Nc2cc(C)ccn2)cc1	10	–	–	14	–	–	–	11
COc1ccccc1C(=O)NNC(=O)C1CCN(C(=O)OC(C)(C)C)CC1	7.1	–	·	–	–	–	–	–
Clc1ccc(-c2cn3nc4c(nc3n2)CCCC4)cc1	8.1	4.2	–	12.1	–	–	–	7.5
COc1ccccc1NC(=O)CSCc1nc2ccccc2[nH]1	7.0	–	–	–	–	–	–	–
CN1C=CC(C(C(N)=O)c2ccccc2)c2ccccc21 (centres undefined)	–	–	·	–	–	–	·	·
Nc1nc(-c2ccccc2)c(N=Nc2cccc3ccccc23)s1	–	–	–	–	–	–	·	·
COC(=O)CC[C@H](/C=C/C(=O)OC(C)(C)C)Sc1ccc(C(C)(C)C)cc1	–	–	·	–	–	·	·	·
CSc1ccc(C2c3[nH]c4ccccc4c3CCN2C(=O)c2ccnn2C)cc1 (centres undefined)	10.4	–	–	–	2.0	–	–	8.3
O=C(CN1CCCCC1)NC(=O)NC1CCCCC1	–	–	·	–	–	–	·	·
O=C(N/N=C/c1sc(=O)[nH]c1-[n+]1ccccc1)c1ccccc1[O-]	–	–	–	–	–	–	·	·
CC12CCC(C(=O)NC(c3ccccc3)c3ccccc3)(OC1=O)C2(C)C (centres undefined)	–	–	–	–	–	–	·	·
O=C(NCCC(=O)N1CCN(S(=O)(=O)c2ccc(Cl)cc2)CC1)Nc1ccccc1	–	–	·	–	–	–	·	·
CCc1ccc2c(c1)C(=O)c1ccccc1C2=O	8.0	–	–	11.1	2.5	–	–	9.8
Cc1cc(NC(=O)CCl)n(-c2nc3ccccc3s2)n1	6.8	–	–	–	–	–	–	–
COc1ccc(CN2C[C@@]3(O)CC[C@@H](O)[C@@H](OC)[C@@H]3[C@@]2(C)[C@H](O)CC=C(C)C)cc1	–	–	·	–	–	·	·	·
COCCNC(=O)CN1C(=O)NC2(CCOc3ccccc32)C1=O (centres undefined)	7.2	–	·	–	–	–	–	–
SMILES	hcDAF-12 act	DAX1 inh-1	Wee1 degr inh	hgDAF12 agonist	ssDAF12 agonist	DAX1 inh-2	LXRb hcDAF ctr	hcDAF12 conf
COc1ccc(Cc2c(-c3cccc(Cl)c3)nc3cc(C)c(Br)c(C)n23)c(C)c1	6.9	–	·	–	2.0	·	–	–
Cn1nnc2c(NCc3ccco3)nccc21	–	–	–	–	–	–	·	·
CC(=O)Nc1ccc(NC(=O)COc2ccc3c(c2)CCC3)cc1	–	–	–	–	–	–	·	·
Cc1cccc(SCC(=O)Nc2ccc3c(c2)OCCO3)c1	7.1	–	·	–	–	–	–	5.8
O=C(NCc1ccc(Cl)c(Cl)c1)c1cc(C2CCCCN2C(=O)c2ccccc2)on1 (centres undefined)	–	–	·	–	–	·	·	·
Nc1cc2c(cc1Br)-c1ccccc1C2=NO	–	–	·	–	–	–	·	·
C[C@H]1CNC(=O)c2c(C(=O)N[C@@H](Cc3c[nH]c4ccccc34)C(=O)OC(C)(C)C)ncn21	–	–	·	–	–	–	·	·
COc1ccc2[nH]c3c(C)c4ccncc4c(C)c3c2c1	7.3	–	–	–	2.0	–	–	–
COC(=O)[C@@]12C[C@@H](CC(=O)N3CCOCC3)C(=O)N(Cc3cccc4ccccc34)C1=CCC(C)(C)C2	–	–	·	–	–	·	·	·
O=C(Nc1ccc(F)cc1)c1nsc(Cl)c1Cl	9.7	–	–	10.7	2.8	–	–	10.7
CSCCC(NC(=O)c1ccccc1Br)C(=O)NNC(=O)C1COc2ccccc2O1 (centres undefined)	–	–	·	–	–	–	·	·
CC1CCc2nc(/C(C#N)=C/c3cccnc3)sc2C1 (centres undefined)	7.1	3.8	–	13.3	–	6.4	–	–
Cc1ccc(NC(=O)C2(C)CCN2C(=O)Cc2cc(F)ccc2F)cc1 (centres undefined)	–	–	·	–	–	·	·	·
CCOc1ccc(N=NC2C(=O)N(C(N)=S)N=C2C)cc1 (centres undefined)	6.6	–	·	–	0.9	–	–	–
O=C1C(=C(O)c2ccccc2)C(=O)c2ccccc21	7.0	–	–	–	2.1	–	–	–
COc1cc(Nc2ccn3nccc3n2)cc(OC)c1OC	–	–	·	–	–	·	·	·
Cc1sc(NC(=O)c2ccc(Cl)s2)c(C(N)=O)c1C	10	–	9.6	13	2.0	4.6	–	14
COc1ccc(CN(C)C(=O)c2ccc(OCC(=O)Nc3cccc(C(F)(F)F)c3)c(OC)c2)cc1	–	–	·	–	–	–	·	·
N/C(=N\NC(=O)Nc1ccccc1)c1ccccn1	7.7	–	–	–	–	·	–	–
O=C(NCCc1ccccn1)c1ccc(NS(=O)(=O)c2ccc(F)cc2)cc1	–	–	–	–	–	–	·	·
O=C(OCC(=O)c1c[nH]c2ccccc12)C1=COCCO1	7.2	–	11	–	1.0	–	–	9.9
Fc1ccc(-n2nnc(-c3cnc4ccccc4c3)n2)cc1	9.6	–	–	10.9	–	–	–	–
COc1ccccc1N(CC(=O)NC1CCCCC1C)S(=O)(=O)c1cccs1 (centres undefined)	–	–	·	–	–	–	·	·
Clc1cccc(-c2nc(-c3ccccn3)no2)c1	9.7	–	–	–	–	–	–	12
COc1ccccc1C1CC(c2cccs2)=NN1C(=O)CCC(=O)O (centres undefined)	7.0	–	·	–	–	–	–	–

Screens deposited in PubChem BioAssay by The Scripps Research Institute Molecular Screening Center.
